This is an account of results in publication PMC4552634, “A New Set of Chemical Starting Points with Plasmodium falciparum Transmission-Blocking Potential for Antimalarial Drug Discovery” (PLoS ONE, 2015).

SMILES strings stand for the structures. The whole screen tested about 13,000 compounds, of which about 3,200 (25%) showed an effect of 50% or more. The list shows a part of the results.

One may read the % Inhibition as the relative decrease from the control value, in per cent.

For this assay, the system named is P. falciparum stage V gametocytes. The arrangement: BacTiter-Glo ATP luminescence viability of purified stage V gametocytes in 384-well plates, per cent inhibition versus DMSO. As to conditions: 48 h, 5 µM; inhibitor.
Take `Cc1ccc(Nc2ccnc3cc(-c4nccs4)ccc23)cc1C(O)c1ccccc1` (centres unmarked) [TCMDC-138338]: the “% Inhibition” value was -2.553%.

For `COc1ccc2nccc([C@@H](O)CN3CCC(NCc4cc5c(cc4F)SCC(=O)N5)CC3)c2n1` [TCMDC-141432], the “% Inhibition” value worked out at 52.03%.

Turning to `COc1ccc(S(=O)(=O)Nc2cc(Br)cc3c2OCCC3)cc1N1CCN(C(=O)C(Cl)(Cl)Cl)CC1` [TCMDC-139661], the “% Inhibition” value is -19.32%. Consider `CN(C)Cc1ccc(-c2ccc3c(Nc4ccc(Oc5ccccc5)cc4)ccnc3c2)o1` [TCMDC-138401], for which the “% Inhibition” value is given as -9.57%. The same measure for `O=C(/C=C/c1ccc(C(F)(F)F)cc1)NCCCCCN1CCCN(C(=O)Nc2ccc(Cl)c(Cl)c2)CC1` [TCMDC-136104]: -57.55%; for `CC(C)COc1ccc(Cl)cc1Cc1nc(-c2nc3ccc(CN4CCCC4)cc3[nH]2)co1` [TCMDC-136810]: -7.137%; for `COc1ccc(Nc2nc(NC3CCN(Cc4ccccc4)CC3)cc(-c3ccncc3)n2)cc1` [TCMDC-134021]: -30.5%. `Cc1ccc(Nc2nccc(NCC(O)c3cccc(C(F)(F)F)c3)n2)cc1` (centres unmarked) [TCMDC-136583]: the “% Inhibition” value is on record as -0.2999%.

Regarding `CCn1cc(C=C2Oc3c(ccc(O)c3CN3CCCCC3)C2=O)c2ccccc21` [TCMDC-124888], the “% Inhibition” value is on record as 37.53%.

Turning to `Cc1ncccc1C(=O)Nc1cccc(-c2cccc(-c3nc4ccc(C(F)(F)F)cc4[nH]3)c2)c1` [TCMDC-136860], the “% Inhibition” value is recorded as -20.59%. The same measure for `CCOC(=O)C1=C(C)NC(Cn2ccnc2)=C(C(=O)OCC)C1c1ccc(C(C)(C)C)cc1` (centres unmarked) [TCMDC-138170]: 12.53%. Under `COc1cccc(C2(NC[C@@H](O)[C@H](Cc3ccccc3)NC(=O)c3ccccc3)CCCCC2)c1` [TCMDC-135740] stands 7.84%. Under `CC(C)(C)c1ccc(CN2CCC(CNC(=O)c3cc(-c4ccccc4Cl)cs3)C2)cc1` (stereo not drawn) [TCMDC-134445] stands 95.91%; under `CCc1cc2c(N)nc(N)nc2nc1-c1ccccc1` [TCMDC-131931], 14.27%.

Turning to `Cc1nc(-c2cccc(Nc3ccnc4cc(-c5nccs5)ccc34)c2)no1` [TCMDC-138334], the “% Inhibition” value was 113.3%. On to `CC1(C)N=C(N)N=C(N)N1OCCSc1ccc(Cl)c(Cl)c1` [TCMDC-131704], for which the “% Inhibition” value is on record as 5.969%. Under `O=C(Nc1cc(Cl)cc(Cl)c1)c1cc(Cl)c(=O)n(Cc2ccc(Cl)cc2)c1` [TCMDC-123810] stands 18.7%; under `CO/C(=C\C=C\c1cc2cc(Cl)ccc2[nH]1)C(=O)NCCCN1CCN(c2cc(Cl)ccc2OC)CC1` [TCMDC-139242], 50.82%; under `Cc1cccc2[nH]c(-c3ccc(-c4cccc(NC(=O)CCc5cnc[nH]5)c4)cc3)nc12` [TCMDC-132153], 72.28%.

In the case of `CC(C)(C)OC(=O)n1cc(C2CCN(CCCC34CCCc5cccc(c53)NC4=O)CC2)c2ccncc21` (stereo not drawn) [TCMDC-140392], the “% Inhibition” value is on record as 2.693%. The same measure for `Cn1c(Nc2cc(C(C)(C)C)on2)nc2cc(Nc3ccnc(Nc4ccc(CS(C)(=O)=O)cc4)n3)ccc21` [TCMDC-141890]: 82.06%. Turning to `CC(C)N1CCN(c2ccc(OCCCCN3CCN(c4cccc(Cl)c4Cl)CC3)c(C(F)(F)F)c2)CC1` [TCMDC-136646], the “% Inhibition” value was determined as -6.976%. Consider `COc1cccc2c(C)cc(NCc3ccc(Cl)cc3)nc12` [TCMDC-125774], for which the “% Inhibition” value is listed as -17.6%. Under `COc1cc(SC)ccc1C(=O)N1CC(C)CC(C)C1` (centres unmarked) [TCMDC-123656] stands 27.35%. With `Brc1cc(Br)c2c(c1)C(NCCCNC1CCNc3c(Br)cc(Br)cc31)CCN2` (centres unmarked) [TCMDC-140067], the “% Inhibition” value is recorded as -3.983%. The same measure for `Cc1ccc(NC(=O)NC2CCN(CCC(NC(=O)Cc3ccccc3)c3ccc(Cl)c(Cl)c3)CC2)cc1` (stereo not drawn) [TCMDC-141708]: -50.52%; for `Cc1ccc(O)c(-c2cc(C(=O)Nc3ccc(S(=O)(=O)N4CCCCCC4)cc3)[nH]n2)c1` [TCMDC-125201]: -31.36%; for `Cc1ccc2nc(/C=C/c3cccc4cc[nH]c34)[nH]c2c1` [TCMDC-138896]: 83.23%. Under `Cc1cccc(-c2ccc(NC(=O)Nc3ccc4nccc(N5CCN(C)CC5)c4c3)cc2C)n1` [TCMDC-139353] stands 26.78%.

Turning to `COc1ccc(Nc2nc(C)cc(NC3CCCC3)n2)cc1` [TCMDC-133465], the “% Inhibition” value stood at 24.25%. Under `COc1ccccc1C1CCN(C2CCC(NC(=O)/C=C/c3cc(F)cc(F)c3)CC2)CC1` (centres unmarked) [TCMDC-133492] stands -91.94%.

Regarding `Cc1[nH]c(C)c(-c2ccc(Sc3ccc(Cl)cc3)cc2)c(=O)c1Br` [TCMDC-137404], the “% Inhibition” value is 66.05%. On to `O=C(Nc1ccc(Cl)cc1C(=O)Nc1cccc(F)c1)c1ccc([N+](=O)[O-])cc1` [TCMDC-123788], for which the “% Inhibition” value was -68.85%.

`COc1ccc(C2CC(c3cccs3)=NN2C(=O)COc2cccc3c2CCCC3O)cc1OC` (centres unmarked) [TCMDC-125033]: the “% Inhibition” value is listed as 11.22%. The same measure for `NC(N)=NC(=O)Nc1cc(Cl)c(F)c(Cl)c1` [TCMDC-137512]: -14.8%; for `S=C(NN=Cc1ccccn1)Nc1ccc(Cl)c(Cl)c1` [TCMDC-125522]: 102.5%. Under `Nc1ncc(-c2ccc3nccc(-c4ccncc4)c3c2)cc1S(=O)(=O)N1CCCCC1` [TCMDC-134265] stands 97.23%; under `Cc1ccc2nc(-c3ccc(C=CC(=O)NCc4ccc(Cl)c(Cl)c4)cc3)[nH]c2c1` [TCMDC-140402], -29.51%. The same measure for `CC1(C)N=C(N)N=C(N)N1OCCCCCOc1ccccc1` [TCMDC-131319]: -2.033%. As for `Cc1cc(OCCCN2CCCC2)ccc1NC(=O)COc1ccc(Cl)cc1C(=O)c1cc(C#N)cc(C(F)(F)F)c1` [TCMDC-138904], the “% Inhibition” value worked out at 58.86%. The same measure for `COc1cc(NC(=O)N2CCc3ccc(OCCN(C(C)C)C(C)C)cc32)cc(C(F)(F)F)c1` [TCMDC-140251]: 48.14%; for `CC(C)C(=O)NC(c1cccs1)c1cc(Cl)c2cccnc2c1O` (stereo not drawn) [TCMDC-123636]: 43.04%; for `CC(C)NCc1ccc(-c2cccc(NC(=O)c3ccc(Cl)cc3)c2)cc1` [TCMDC-132629]: -59.93%.

Consider `COc1ccccc1C1CC(c2ccc(C)cc2)=NN1C(=O)c1ccccc1` (stereo not drawn) [TCMDC-123887], for which the “% Inhibition” value was 21.23%.
